# Activity calls are given as the source filed them.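 The calls were made as follows, unless noted: active = compound raises GLP1 secretion from the human gut endocrine cells, with no numeric limit stated; inactive = the rest.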
# Key:
# [1] = Wnt pathway potentiators raising nuclear beta-catenin – imaging, WNT3A-conditioned medium, mouse C2C12, NPC library, primary screen (AID 1117326; in the data active = nuclear beta-catenin stimulation mostly above about 4.2%, no sharp cut-off; inactive = mostly below about 10%); conditions: stronger effect = higher value
# [2] = stimulators of insulin release from INS-1E, primary screen, cell-based, 5 mM glucose, NPC library (AID 1117329;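 active = compound raises insulin release from rat beta cells at 5 mM glucose, no numeric limit stated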); conditions: rat INS-1E insulin secretion, at 10 µM, stronger effect = higher value
# [3] = GLP1 release stimulators, primary, NCI-H716, NPC library (AID 1117341); conditions: NCI-H716 cells, at 10 µM, stronger effect = higher value
# [4] = growth inhibition of GSK3B-pretreated HCT116 cells – cell-based, CellTiter-Glo, 0.2 to 20 µM (AID 1117336;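 active = compounds lowering colon cancer cell viability after pretreatment blocking the GSK3B kinase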); conditions: HCT116 viability after GSK3B inhibitor, at 20 µM, stronger effect = higher value
# [5] = inhibition of endothelial tube formation, primary screen, imaging, VEGF stimulated, CD31 staining, tube area, NPC library (AID 1117340;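 active = compound that reduces growth-factor-driven endothelial tube area in a mixed cell culture, no cutoff stated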); conditions: VEGF-stimulated ADSC/ECFC co-culture, at 10 µM, stronger effect = higher value
# [6] = HCT116 colon cancer cell growth inhibition, primary screen, CellTiter-Glo luminescence, NPC library (AID 1117342;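 active = compounds that lower survival of HCT116 colon cancer cells in the luminescence readout, no numeric limit stated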); conditions: at 20 µM (top of the series)
# [7] = reduced SW480 viability measured with CellTiter-Glo, NPC library, primary (AID 1117343;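 active = compounds that lower viability of the colon cancer cells in the luminescence readout, with no numeric limit stated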); conditions: CellTiter-Glo luminescence; at 20 µM (top of the series) unless noted
# [8] = NPC library primary testing for decreased DLD-1 cell viability via CellTiter-Glo (AID 1117346;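 active = compounds that lower survival of DLD-1 colon cancer cells in the luminescence readout, no cutoff given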); conditions: DLD-1 viability, CellTiter-Glo luminescence; at 20 µM (top of the series)
# [9] = target: Mitogen-activated protein kinase 7 (Homo sapiens) (UniProt Q13164); assay: Gal4-ERK5 driven luciferase induction – cell-based, HTS, primary screen (AID 1508626;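 active = luciferase signal above three times the same-plate solvent-only control wells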;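 also: luciferase driven by Gal4-ERK5 fusion binding five Gal4 sites before minimal TATA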); conditions: HeLa Gal4-ERK5 transactivation, 18 h, at 5 µM, stronger effect = higher value
# [10] = viability loss with induced miR-34 in A549 – imaging, A549 dox-inducible miR-34, nuclei and caspase counts, primary screen (AID 1347080;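 active = compounds whose cell count with miR-34 switched on is under 0.7 times the count with it off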); conditions: A549 miR-34 inducible, Hoechst nuclei count, 48 h
# [11] = target: NAD(+) hydrolase SARM1 (Homo sapiens) (UniProt Q6SZW1); assay: blocking NAD cleavage by SARM1 SAM-TIR – cell lysate, NAD-Glo luminescence (AID 1508614;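 active = compound whose remaining NAD level is above about 45 nM, limit read from the data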;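 also: higher remaining NAD means stronger inhibition of SARM1 NADase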); conditions: SAM-TIR HEK293T lysate NADase, at 1 µM, stronger effect = higher value
# [12] = growth inhibition, single agent or in combination, cell-based, chromothripsis tumors, cisplatin or BGB combos (AID 1671449; in the data active = inhibition above about 80%;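 also: cells exposed for 96 hours; 0% = vehicle DMSO and 100% = killing by high DMSO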); conditions: LFS_MB_P medulloblastoma cells
# [13] = growth inhibition, single agent and combos, cell-based, chromothripsis tumors, cisplatin or BGB combos (AID 1671450; in the data active = inhibition above about 80%;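 also: cells exposed to compound for four days; 0% = vehicle DMSO and 100% = cell killing by high DMSO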); conditions: HDN33 neuroblastoma cells, stronger effect = higher value
# [14] = growth inhibition, single agents and combos, ICB984, cell-based, cisplatin or BGB combos, synergistic combos for chromothripsis tumors (AID 1671451; call rule not given here;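 also: cells exposed for 96 hours before readout; 0% = vehicle DMSO and 100% = killing by high DMSO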); conditions: ICB984 medulloblastoma cells, drug combinations, stronger effect = higher value
# [15] = growth inhibition, single agents and combos, HTB85, cell-based, BGB or cisplatin IC20 combos, synergistic combos for chromothripsis tumors (AID 1671453; in the data active = inhibition above about 80%;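 also: cells exposed for 96 hours before readout; 0% = vehicle DMSO and 100% = high DMSO killing control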); conditions: HTB85 osteosarcoma cells, drug combinations, stronger effect = higher value
# [16] = at 0.5 µM, stronger effect = higher value
# [17] = measured here: combination with BGB IC20, at 0.005 µM
# [18] = measured here: combination with BGB IC40, at 0.005 µM
# [19] = measured here: combination with BGB IC40, at 0.05 µM
# [20] = measured here: combination with cisplatin, at 0.5 µM, stronger effect = higher value
# [21] = measured here: combination with cisplatin, at 5 µM, stronger effect = higher value
# [22] = measured here: with BGB IC20 combination, at 0.5 µM
# [23] = measured here: with cisplatin IC20 combination, at 0.5 µM
# [24] = measured here: 5 uM single agent, at 5 µM
# [25] = measured here: with BGB IC20, at 0.5 µM
# [26] = measured here: with BGB IC20, at 5 µM
# [27] = measured here: with cisplatin IC20, at 0.5 µM
# [28] = measured here: with cisplatin IC20, at 5 µM
# Mitogen-activated protein kinase 7 (Homo sapiens), sequence (Q13164 whole entry, looked up, the tested form may be a part): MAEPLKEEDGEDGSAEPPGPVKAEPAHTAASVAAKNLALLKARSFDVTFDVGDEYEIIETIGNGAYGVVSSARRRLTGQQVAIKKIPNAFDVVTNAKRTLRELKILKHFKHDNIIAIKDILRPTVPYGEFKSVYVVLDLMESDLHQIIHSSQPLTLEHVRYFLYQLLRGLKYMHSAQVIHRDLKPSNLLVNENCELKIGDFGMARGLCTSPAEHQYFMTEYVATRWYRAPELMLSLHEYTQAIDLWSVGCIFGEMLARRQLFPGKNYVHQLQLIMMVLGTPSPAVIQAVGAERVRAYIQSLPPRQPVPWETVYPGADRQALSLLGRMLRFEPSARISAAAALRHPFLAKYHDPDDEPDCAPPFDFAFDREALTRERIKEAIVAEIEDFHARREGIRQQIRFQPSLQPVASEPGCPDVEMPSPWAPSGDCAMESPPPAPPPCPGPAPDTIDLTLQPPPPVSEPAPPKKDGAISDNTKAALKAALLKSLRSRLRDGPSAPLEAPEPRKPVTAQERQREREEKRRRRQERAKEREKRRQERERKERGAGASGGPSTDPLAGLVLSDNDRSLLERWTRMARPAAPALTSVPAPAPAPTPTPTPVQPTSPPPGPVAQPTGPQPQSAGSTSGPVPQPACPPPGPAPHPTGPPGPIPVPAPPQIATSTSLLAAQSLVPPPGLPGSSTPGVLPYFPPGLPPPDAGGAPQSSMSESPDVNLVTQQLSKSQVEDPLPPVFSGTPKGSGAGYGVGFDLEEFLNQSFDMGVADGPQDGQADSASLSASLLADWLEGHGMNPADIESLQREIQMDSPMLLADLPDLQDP
# NAD(+) hydrolase SARM1 (Homo sapiens), sequence (Q6SZW1 whole entry, looked up): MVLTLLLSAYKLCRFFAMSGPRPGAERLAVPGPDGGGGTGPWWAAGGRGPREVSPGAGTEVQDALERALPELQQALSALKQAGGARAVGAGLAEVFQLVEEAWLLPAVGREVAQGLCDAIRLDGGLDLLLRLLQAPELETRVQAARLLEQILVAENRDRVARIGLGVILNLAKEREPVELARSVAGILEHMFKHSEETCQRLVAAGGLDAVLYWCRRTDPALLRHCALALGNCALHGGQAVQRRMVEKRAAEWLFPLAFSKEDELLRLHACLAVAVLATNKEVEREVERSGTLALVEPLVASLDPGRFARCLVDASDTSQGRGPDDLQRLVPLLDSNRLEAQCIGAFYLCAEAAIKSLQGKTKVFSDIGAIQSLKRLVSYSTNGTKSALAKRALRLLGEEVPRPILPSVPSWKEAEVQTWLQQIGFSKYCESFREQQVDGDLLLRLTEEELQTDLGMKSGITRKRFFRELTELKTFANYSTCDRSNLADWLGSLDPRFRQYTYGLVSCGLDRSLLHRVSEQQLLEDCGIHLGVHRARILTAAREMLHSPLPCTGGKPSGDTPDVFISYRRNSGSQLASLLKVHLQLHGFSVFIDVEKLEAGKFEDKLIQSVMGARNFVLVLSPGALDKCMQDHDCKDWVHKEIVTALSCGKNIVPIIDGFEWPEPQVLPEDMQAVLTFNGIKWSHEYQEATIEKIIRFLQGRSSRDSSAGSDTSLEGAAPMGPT
compound,measurement,setting,value
C=CCCCCCCCCC(=O)OC,nuclear beta-catenin stimulation,[1]; at 10 µM,2.7% (inactive)
same,nuclear beta-catenin stimulation,"[1]; stimulation, at 2 µM",2%
same,insulin secretion stimulation,[2],2.85% (inactive)
same,GLP1 secretion stimulation,[3],1.2% (inactive)
C#C[C@]1(OC(C)=O)CC[C@H]2[C@@H]3CCC4=C/C(=N/O)CC[C@@H]4[C@H]3CC[C@@]21CC,nuclear beta-catenin stimulation,[1]; at 10 µM,3.7% (inactive)
same,nuclear beta-catenin stimulation,"[1]; stimulation, at 2 µM",2.1%
same,insulin secretion stimulation,[2],-0.2% (inactive)
same,viability decrease,[4],98.8% (active)
same,tube area decrease,[5],99% (active)
same,GLP1 secretion stimulation,[3],-2.6% (inactive)
same,inhibition of viability,[6],99.1% (active)
same,viability decrease (inhibition),[7],102% (active)
same,viability decrease (inhibition),[8],101% (active)
same,luciferase signal,[9],24 AU (inactive)
C[C@]12CCC(=O)C=C1CC[C@H]1[C@@H]3CC[C@](O)(C(=O)CO)[C@@]3(C)C[C@H](O)[C@@]12F,nuclear beta-catenin stimulation,[1]; at 10 µM,-2.1% (inactive)
same,nuclear beta-catenin stimulation,"[1]; stimulation, at 2 µM",-2.1%
same,insulin secretion stimulation,[2],0.3% (inactive)
same,viability decrease,[4],-81.6% (inactive)
same,tube area decrease,[5],10.3% (inactive)
same,GLP1 secretion stimulation,[3],0.3% (inactive)
same,inhibition of viability,[6],-8.17% (inactive)
same,viability decrease (inhibition),[7],-20% (inactive)
same,viability decrease (inhibition),[8],-2% (inactive)
CCCCN1CCCC1C(=O)Nc1c(C)cc(C)cc1C (stereo not drawn),nuclear beta-catenin stimulation,[1]; at 10 µM,1% (inactive)
same,nuclear beta-catenin stimulation,"[1]; stimulation, at 2 µM",-0.4%
same,insulin secretion stimulation,[2],0% (inactive)
same,GLP1 secretion stimulation,[3],-3.8% (inactive)
C[C@H](O)CN(C)C,nuclear beta-catenin stimulation,[1]; at 10 µM,-0.1% (inactive)
same,nuclear beta-catenin stimulation,"[1]; stimulation, at 2 µM",1.5%
same,insulin secretion stimulation,[2],0.35% (inactive)
same,GLP1 secretion stimulation,[3],-2.5% (inactive)
CCN(CC)C(=O)c1cccnc1,nuclear beta-catenin stimulation,[1]; at 10 µM,2.1% (inactive)
same,nuclear beta-catenin stimulation,"[1]; stimulation, at 2 µM",-1%
same,insulin secretion stimulation,[2],1.2% (inactive)
same,viability decrease,[4],6.1% (inactive)
same,GLP1 secretion stimulation,[3],1.6% (inactive)
same,inhibition of viability,[6],14.5% (inactive)
same,viability decrease (inhibition),[7],-1.1% (inactive)
same,viability decrease (inhibition),[8],6.2% (inactive)
same,fold change,"[10]; stronger effect = lower value, cell number ratio, induced over uninduced",0.953 (inactive)
same,fold change,[10]; measured here: relative caspase fold change +Dox/-Dox,0.829
same,cell count,"[10]; measured here: total cells with miR-34 induction, stronger effect = lower value",8700
same,cell count,[10]; measured here: total cells without miR-34 induction,9130
same,remaining NAD,[11],10 nM (inactive)
CN1C[C@@H]2C[C@H]1CN2c1cc2c(cc1F)c(=O)c(C(=O)O)cn2C1CC1,nuclear beta-catenin stimulation,[1]; at 10 µM,0.8% (inactive)
same,nuclear beta-catenin stimulation,"[1]; stimulation, at 2 µM",-0.6%
same,insulin secretion stimulation,[2],0.3% (inactive)
same,viability decrease,[4],10.6% (inactive)
same,tube area decrease,[5],-6.5% (inactive)
same,GLP1 secretion stimulation,[3],-0.3% (inactive)
same,inhibition of viability,[6],3.9% (inactive)
same,viability decrease (inhibition),[7],-13% (inactive)
same,viability decrease (inhibition),[8],-40.5% (inactive)
same,inhibition,[12]; [16],0.4% (inactive)
same,inhibition,[12]; [17],-2.07%
same,inhibition,[12]; [18],-7.14%
same,inhibition,[12]; [19],-8.41%
same,inhibition,[12]; [20],-11.6%
same,inhibition,[12]; [21],-5.22%
same,inhibition,"[13]; BGB combo, at 5 µM",-34.1%
same,inhibition,[13]; at 0.5 µM,-30.1% (inactive)
same,inhibition,"[13]; cisplatin combo, at 5 µM",-33.7%
same,inhibition,[13]; [22],-23.1%
same,inhibition,[13]; [23],-48.5%
same,inhibition,"[13]; single agent, at 5 µM",-33.7%
same,inhibition,"[14]; BGB IC20 combo, at 0.005 µM",-24.2%
same,inhibition,"[14]; BGB IC40 combo, at 0.005 µM",-26.9%
same,inhibition,"[14]; BGB IC40 combo, at 0.05 µM",-20.5%
same,inhibition,[14]; at 0.5 µM,-31.1% (inactive)
same,inhibition,"[14]; cisplatin combo, at 0.05 µM",-23.9%
same,inhibition,"[14]; cisplatin combo, at 0.5 µM",-25.9%
same,inhibition,"[14]; cisplatin combo, at 5 µM",-68.4%
same,inhibition,[14]; [24],-23.8%
same,inhibition,[15]; at 0.5 µM,-40.1% (inactive)
same,inhibition,[15]; [25],-66.1%
same,inhibition,[15]; [26],-64.1%
same,inhibition,[15]; [27],-24.8%
same,inhibition,[15]; [28],-32.6%
same,inhibition,"[15]; single agent, at 5 µM",-25%
N[C@H]1C(O)O[C@H](CO)[C@@H](O)[C@@H]1O (stereo partly drawn),nuclear beta-catenin stimulation,[1]; at 10 µM,-1% (inactive)
same,nuclear beta-catenin stimulation,"[1]; stimulation, at 2 µM",1.7%
same,insulin secretion stimulation,[2],1.4% (inactive)
same,viability decrease,[4],7.5% (inactive)
same,tube area decrease,[5],-12.1% (inactive)
same,GLP1 secretion stimulation,[3],-0.8% (inactive)
same,inhibition of viability,[6],-4.93% (inactive)
same,viability decrease (inhibition),[7],-42% (inactive)
same,viability decrease (inhibition),[8],-2.3% (inactive)
same,luciferase signal,[9],84 AU (inactive)
Cc1ccc2nc(N)[nH]c(=O)c2c1Sc1ccncc1,nuclear beta-catenin stimulation,[1]; at 10 µM,63.4% (active)
same,nuclear beta-catenin stimulation,"[1]; stimulation, at 2 µM",61.7%
same,insulin secretion stimulation,[2],1.1% (inactive)
same,viability decrease,[4],94.2% (active)
same,tube area decrease,[5],50.9% (active)
same,GLP1 secretion stimulation,[3],1.3% (inactive)
same,inhibition of viability,[6],81.5% (active)
same,viability decrease (inhibition),[7],78.8% (active)
same,viability decrease (inhibition),[8],42.1% (inactive)
same,inhibition,[12]; [16],15.7% (inactive)
same,inhibition,[12]; [17],-4.28%
same,inhibition,[12]; [18],-17.9%
same,inhibition,[12]; [19],-6.64%
same,inhibition,[12]; [20],12.2%
same,inhibition,[12]; [21],-5.06%
same,inhibition,"[13]; BGB combo, at 5 µM",21.4%
same,inhibition,[13]; at 0.5 µM,-26.6% (inactive)
same,inhibition,"[13]; cisplatin combo, at 5 µM",28.1%
same,inhibition,[13]; [22],-32.4%
same,inhibition,[13]; [23],-14.7%
same,inhibition,"[13]; single agent, at 5 µM",43.4%
same,inhibition,"[14]; BGB IC20 combo, at 0.005 µM",-27.9%
same,inhibition,"[14]; BGB IC40 combo, at 0.005 µM",-29.4%
same,inhibition,"[14]; BGB IC40 combo, at 0.05 µM",-15.3%
same,inhibition,[14]; at 0.5 µM,-23.3% (inactive)
same,inhibition,"[14]; cisplatin combo, at 0.05 µM",-21.2%
same,inhibition,"[14]; cisplatin combo, at 0.5 µM",-25.7%
same,inhibition,"[14]; cisplatin combo, at 5 µM",-19.8%
same,inhibition,[14]; [24],-37.5%
same,inhibition,[15]; at 0.5 µM,-33.1% (inactive)
same,inhibition,[15]; [25],-36.1%
same,inhibition,[15]; [26],7.13%
same,inhibition,[15]; [27],-25.9%
same,inhibition,[15]; [28],0.276%
same,inhibition,"[15]; single agent, at 5 µM",0.242%
CCC(C(=O)OCCOCCN(CC)CC)c1ccccc1 (stereo not drawn),nuclear beta-catenin stimulation,[1]; at 10 µM,1.3% (inactive)
same,nuclear beta-catenin stimulation,"[1]; stimulation, at 2 µM",-2.5%
same,insulin secretion stimulation,[2],5.45% (inactive)
same,GLP1 secretion stimulation,[3],7.5% (inactive)

# From PubChem BioAssay
